Source: PubChem BioAssay (several laboratories)
Only some compounds are listed: those with a hit (about 4.7% of all), similar ones and a draw of the others.
tim23-1 inh: tim23-1 yeast growth inhibition. S. cerevisiae tim23-1 growth, BacTiter-Glo luminescence, 24 h. inhibition, % at 20 µM. hit rate 1.3% among 330,000. AID 463212;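 active means growth inhibition of the mutant yeast at or above 50%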;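 further: temperature-sensitive mutant grown at 25 °C; plate controls were DMSO-treated mutant yeast for no effect and medium wells lacking yeast for full effect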
Calb FLC: C. albicans growth modulation with fluconazole | C. albicans CaCi-2 (fluconazole-resistant clinical isolate) + fluconazole, Alamar Blue growth, 48 h | growth inhibition, % (no concentration beside the values) | hit rate 0.57% among 300,000 | AID 1979;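 active means growth inhibition above about 58% in most replicates, limit read from the data, passing the limit was not always enough; inconclusive means exactly half the replicates above a set limit; inactive means most replicates below a set limit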;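 further: all wells also contain fluconazole at 8 µg/ml as a sub-toxic cotreatment; 0% = median of DMSO wells and 100% = median of geldanamycin control wells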
PfHsp90 set2: inhibits growth of yeast expressing Plasmodium falciparum Hsp90; inhibition, % at 9.4 µM; hit rate 0.32% among 310,000; S. cerevisiae expressing PfHsp90, BacTiter-Glo ATP, 48 h; yeast lacking PDR1 and PDR3 efflux regulators;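 active means every replicate shows inhibition above about 80%, whatever the replicate mean, limit read from the data; inconclusive means mean inhibition reaches the set limit but some replicate falls short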;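 further: 0% = DMSO neutral controls and 100% = 20 µM radicicol positive controls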
tim10-1 inh: inhibits growth of tim10-1 mutant yeast; hit rate 2.2% among 330,000; S. cerevisiae tim10-1 ts strain growth, BacTiter-Glo, 24 h; inhibition, % at 20 µM; AID 463190;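 active means inhibition of at least 40%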;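 further: mutant grown at 25 °C; 0% = DMSO wells with yeast and 100% = wells holding no yeast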
SKKanGAS inh: inhibitors of SKKanGAS S. pyogenes growth in kanamycin (SK-promoter or general growth effect); BacTiter-Glo, 6 h; inhibition, % at 7.5 µM; hit rate 1.3% among 300,000;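 active means mean replicate score, as percent of positive control median, at least 50; inconclusive means mean below 50 but one replicate at or above 50; inactive means mean and every replicate below 50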;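 further: strain carries kanamycin resistance gene driven by streptokinase promoter and grows in 40 µg/ml kanamycin; loss of luminescence reflects streptokinase promoter inhibition or plain growth inhibition; 0% = median of DMSO wells and 100% = positive control at its reference dose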
TIM10 inh: inhibits growth of TIM10 yeast strain | S. cerevisiae TIM10 strain growth, BacTiter-Glo luminescence, 24 h | inhibition, % at 10 µM | hit rate 1.4% among 330,000 | AID 463195;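 active means inhibition of 40% or more at the single tested concentration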;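 further: wild-type TIM10 isogenic control strain grown at permissive 25 °C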
tim10-1 confirm: tim10-1 yeast growth inhibition, confirmed; shares compounds with tim10-1 inh; S. cerevisiae tim10-1 ts strain growth, BacTiter-Glo, 24 h; inhibition, % at 20 µM; hit rate 56% among 7,400; AID 463213;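 active means inhibition of yeast growth at or above a set limit in either of two repeat tests at 20 µM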;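 further: tim10-1 mutant grown at permissive 25 °C to find synthetic lethal compounds; 0% = DMSO yeast wells and 100% = medium wells without yeast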
tim10 confirm: confirmation of TIM10 yeast growth inhibitors; shares compounds with TIM10 inh; S. cerevisiae tim10 strain growth, BacTiter-Glo luminescence, 24 h; inhibition, % at 10 µM; hit rate 63% among 4,600;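 active means inhibition of yeast growth at or above a set limit in either of two replicates at 10 µM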;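 further: this counterscreen used the strain with wild-type TIM10; 0% = yeast with DMSO and 100% = medium wells lacking yeast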
tim23-1 conf: confirmation of tim23-1 mutant yeast growth inhibitors; inhibition, % at 20 µM; hit rate 83% among 4,400; AID 463218; shares compounds with tim23-1 inh; S. cerevisiae tim23-1 growth, BacTiter-Glo luminescence, 24 h;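 active means inhibition above about 39% in either of two replicate wells at 20 µM, limit read from the data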;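 further: temperature-sensitive tim23-1 mutant grown at 25 °C; 0% = DMSO wells with yeast and 100% = medium wells without yeast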
Starred values were filed as active, the others as inactive; ? = inconclusive; . = no result shown.

SMILES	tim23-1 inh	Calb FLC	PfHsp90 set2	tim10-1 inh	SKKanGAS inh	TIM10 inh	tim10-1 confirm	tim10 confirm	tim23-1 conf
c1ccc(CCNc2ccc3c(c2)Cc2ccccc2-3)nc1	.	.	2	.	.	.	.	.	.
NC(=O)c1nc(C(=O)N2CCN(c3ccccc3)CC2)c2ccccc2n1	-21	.	4	-12	.	2	.	.	.
O=C(NC(Nc1nc2ccc([N+](=O)[O-])cc2s1)(C(F)(F)F)C(F)(F)F)c1ccccc1Cl	71*	64	7	78*	23	66*	76*	68*	86*
O=C(Nc1nccs1)c1cn(-c2ccccc2)nc1-c1ccccc1	41	-6	-10	28	22	37	.	.	.
O=C(Nc1ccccc1C(=O)N/N=C/c1ccncc1)c1ccccc1	77*	9	55	68*	32	62*	68*	36*	70*
CC(C)OCCCNC(=O)C1CCN(S(=O)(=O)c2ccc3nc4c(c(C(=O)O)c3c2)CCCCC4)CC1	-2	-2	-20	-11	6	-6	.	.	.
CC(NC(=O)C1CCC(CNc2c(N3CCCCC3)c(=O)c2=O)CC1)c1ccccc1 (stereo not given)	8	-8	-4	-6	-3	0	.	.	.
COc1ccc(/C=C/C(=O)Nc2ccccc2)cc1S(=O)(=O)N1CCOCC1	18	19	27	-20	-7	16	.	.	.
O=C(N/N=C\c1ccc(O)c([N+](=O)[O-])c1)C1COc2ccccc2O1 (stereo not given)	11	27	0	5	-5	9	.	.	.
CC1CCN(S(=O)(=O)CCNC(=O)c2ccc3c(c2)OCO3)CC1	11	-4	-17	5	0	-1	.	.	.
Cc1ccc(C)c(-c2nnc(NC(=O)Cc3ccccc3)o2)c1	1	-48	-26	-1	22	-6	.	.	.
Cc1ccccc1N1CCN(C2CCCN(C(=O)c3noc4c3CCCC4)C2)CC1 (stereo not given)	25	-16	-23	24	-1	12	.	.	.
CC1=NN(c2cccc(C(=O)O)c2)C(=O)/C1=C\C=C/c1ccccc1	53*	?	.	43*	-1	47*	47*	42*	62*
O=C(Nc1nc2cc3c(cc2s1)OCCO3)c1ccco1	75*	0	53	49*	62*	43*	41*	41*	60*
CCOC(=O)c1c2c(c(=S)n(-c3ccccc3)c1N)CCC2	58*	-68	0	54*	5	0	37*	.	67*
O=C(NC(=S)N1CCN(Cc2ccc3c(c2)OCO3)CC1)c1cccc(Br)c1	54*	-51	-23	51*	?	56*	35*	18	47*
CCc1ccc(-c2cc(C(=O)N/N=C/c3c[nH]c4ccccc34)[nH]n2)cc1	7	49	35	9	?	19	.	.	.
N/C(=N\OC(=O)C1CCCCC1)c1cccc(Br)c1	75*	-12	24	67*	10	74*	62*	58*	81*
CC(=O)N(C)/C=C1\Sc2ccccc2C1=O	18	-6	8	-41	3	-22	.	.	.
COc1ccccc1-c1nc2s/c(=C\c3cccs3)c(=O)n2n1	78*	-3	-14	64*	22	57*	29	-18	76*
CCN1/C(=C/C=C/C=C/c2sc3ccccc3[n+]2CC)Sc2ccccc21	89*	.	.	80*	104*	81*	79*	8	86*
CC1(C)CC(=NOC(=O)c2ccccc2)CC(C)(C)N1O	68*	-4	-14	58*	1	58*	61*	70*	78*
N/C(Cc1ccc(Cl)cc1Cl)=N\OC(=O)Cc1ccc(Cl)cc1	47	17	8	62*	-14	85*	55*	5	.
CCn1c(COc2ccccc2)nnc1SCC(=O)CC(=O)Nc1ccccc1OC	28	6	.	25	34	28	.	.	.
CCOC(=O)c1ccc(S(=O)(=O)N2CCN(C(=O)C3CSC4(C)CCC(=O)N34)CC2)cc1 (stereo not given)	10	.	-10	-5	.	9	.	.	.
